From PubChem BioAssay (NCATS)
Where “and” joins values, the source holds several entries; their conditions need not be identical. Identical values can stand only once. Inconclusive results are not listed. Calls of active or inactive are those of the source. Unless noted, calls follow the shape of the dose curve; as a rule, active = well fitted curve in the direction sought with a large enough effect; inconclusive = small, poorly fitted or top-dose-only effect, or another doubt; inactive = no such curve, though single readings can be large; an effect the other way counts as inactive or inconclusive.

How the values were obtained:
[1] = AP1 Signaling Pathway (AID 357; active = well fitted curve in either direction with a large enough effect, not every such curve was filed as active;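 also: ME-180 reporter cells stimulated with EGF at its EC50 level; % is scaled to controls: 0 for no effect and ±100 for the full control effect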); settings: ME-180 AP-1-bla reporter, EGF-induced, beta-lactamase ratio, 5 h
How it was run: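 Beta-lactamase reporter under AP-1 response element, ME-180 background. Stimulus: EC50 EGF. Compound exposure 5 h, 37 °C. Detection: CCF4, 2.5 h RT, 460/530 nm. Values: AC50 from titration.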

[2] = NFAT Signaling Pathway (AID 444; active = well fitted curve in either direction with a large enough effect, not every such curve was filed as active;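 also: carbachol stimulus at about its EC50 of 1 µM final; % is scaled to controls: 0 for no effect and ±100 for the full control effect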); settings: Jurkat NFAT-bla M1, carbachol, beta-lactamase ratio, 5 h
How it was run: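 Read-out: CCF4 FRET ratio (460 nm/530 nm) after 1 h RT dye loading, used for %activity and AC50 from titration series. Cells: Jurkat NFAT-β-lactamase/M1 line, treated with compound plus 1 uM carbachol for 5 h, 37 °C.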

[3] = Stat Signaling Pathway (AID 446; active = well fitted curve in either direction with a large enough effect, not every such curve was filed as active;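 also: ME-180 cervical cancer cells given 40 pM IL-6 alongside compound; SIE-controlled beta-lactamase reporter measured as 460/530 nm FRET emission ratio; % is scaled to controls: 0 for no effect and ±100 for the full control effect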); settings: ME-180 (cervical carcinoma) SIE beta-lactamase reporter, IL-6 stimulated, 5 h
How it was run: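 FRET read-out (405 nm excitation, 460/530 nm emission) of a beta-lactamase reporter under a STAT-inducible element in ME-180 cervical carcinoma cells. Cells with compound receive 40 pM IL-6 for 5 h. Values are normalised to AC90 stimulation and AC90 JAK-inhibitor controls.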

[4] = target: Glucocorticoid receptor (Homo sapiens) (UniProt P04150); experiment: GR-GFP Redistribution (AID 450;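 active = compounds whose dose series gives a full or clear partial fitted curve of increased nuclear translocation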; also: potency is read from the fitted curve at half-maximal effect); settings: U2OS GR-GFP nuclear translocation, laser cytometry, 2 h
Chain of Glucocorticoid receptor (Homo sapiens) (P04150 whole entry, looked up, the tested form may be a part): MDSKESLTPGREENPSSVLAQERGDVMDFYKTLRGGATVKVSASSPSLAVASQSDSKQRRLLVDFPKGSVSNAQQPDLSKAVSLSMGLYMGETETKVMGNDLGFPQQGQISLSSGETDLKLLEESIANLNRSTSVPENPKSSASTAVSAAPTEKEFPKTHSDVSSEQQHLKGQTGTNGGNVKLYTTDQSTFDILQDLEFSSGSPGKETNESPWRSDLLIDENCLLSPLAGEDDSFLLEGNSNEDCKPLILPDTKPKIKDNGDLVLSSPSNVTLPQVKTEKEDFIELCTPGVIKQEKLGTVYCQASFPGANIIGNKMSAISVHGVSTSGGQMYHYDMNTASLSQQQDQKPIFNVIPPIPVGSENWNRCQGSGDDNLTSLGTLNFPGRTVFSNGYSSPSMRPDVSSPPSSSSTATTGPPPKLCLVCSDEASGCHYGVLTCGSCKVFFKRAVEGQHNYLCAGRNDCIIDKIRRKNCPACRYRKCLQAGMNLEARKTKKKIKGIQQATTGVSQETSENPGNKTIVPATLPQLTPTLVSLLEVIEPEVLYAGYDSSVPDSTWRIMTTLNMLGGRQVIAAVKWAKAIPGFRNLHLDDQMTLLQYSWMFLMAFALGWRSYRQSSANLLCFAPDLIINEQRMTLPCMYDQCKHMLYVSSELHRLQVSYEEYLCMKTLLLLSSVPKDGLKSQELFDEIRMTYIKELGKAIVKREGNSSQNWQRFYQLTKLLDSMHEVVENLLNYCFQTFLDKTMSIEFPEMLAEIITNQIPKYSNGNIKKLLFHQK

[5] = target: Glucocorticoid receptor (Homo sapiens) (UniProt P04150); experiment: GR-EFC Redistribution (AID 451; calls by dose curve; also: potency is read from the fitted curve at half-maximal effect); settings: CHO-K1 GR-EFC translocation, beta-gal luminescence, 2 h
How it was run: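 Translocation of GR-ED fusion to nuclear EA restores b-gal, read by luminescence after 1 h room-temperature detection. Engineered CHO-K1 biosensor cells, 1,000/well, exposed 2 h at 37 C to titrations up to 46 uM final.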

[6] = target: Mitogen-activated protein kinase 10 (Mus musculus) (UniProt Q61831); experiment: JNK3 AlphaScreen Assay (AID 530; active = well fitted curve in either direction with a large enough effect, not every such curve was filed as active;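 also: kinase came from lysate of stimulated human HepG2 cells; signal reports phosphorylation of biotinylated GST-cJun 1-79 at Ser73 with 10 µM ATP; % is scaled to controls: 0 for no effect and ±100 for the full control effect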)
How it was run: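 Kinase buffer: 20 mM Tris-HCl pH 7.6, 10 mM MgCl2, 1 mM DTT, 0.1 mM Na3VO4, 0.01% Tween-20; ATP 10 uM. Substrate biotin-GST-cJun(1-79), enzyme from activated HepG2 lysates. Detection by Ser73 phospho-antibody AlphaScreen.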

[7] = target: 3',5'-cyclic-AMP phosphodiesterase 4B (Homo sapiens) (UniProt Q07343); experiment: qHTS Assay for Inhibitors of PDE-IV (AID 607; active = well fitted activation curve with a large enough effect in the main read-out, with a control signal flat, not every such curve was filed as active; also: % of control where 0% means no effect)
Chain of 3',5'-cyclic-AMP phosphodiesterase 4B (Homo sapiens) (Q07343 whole entry, looked up): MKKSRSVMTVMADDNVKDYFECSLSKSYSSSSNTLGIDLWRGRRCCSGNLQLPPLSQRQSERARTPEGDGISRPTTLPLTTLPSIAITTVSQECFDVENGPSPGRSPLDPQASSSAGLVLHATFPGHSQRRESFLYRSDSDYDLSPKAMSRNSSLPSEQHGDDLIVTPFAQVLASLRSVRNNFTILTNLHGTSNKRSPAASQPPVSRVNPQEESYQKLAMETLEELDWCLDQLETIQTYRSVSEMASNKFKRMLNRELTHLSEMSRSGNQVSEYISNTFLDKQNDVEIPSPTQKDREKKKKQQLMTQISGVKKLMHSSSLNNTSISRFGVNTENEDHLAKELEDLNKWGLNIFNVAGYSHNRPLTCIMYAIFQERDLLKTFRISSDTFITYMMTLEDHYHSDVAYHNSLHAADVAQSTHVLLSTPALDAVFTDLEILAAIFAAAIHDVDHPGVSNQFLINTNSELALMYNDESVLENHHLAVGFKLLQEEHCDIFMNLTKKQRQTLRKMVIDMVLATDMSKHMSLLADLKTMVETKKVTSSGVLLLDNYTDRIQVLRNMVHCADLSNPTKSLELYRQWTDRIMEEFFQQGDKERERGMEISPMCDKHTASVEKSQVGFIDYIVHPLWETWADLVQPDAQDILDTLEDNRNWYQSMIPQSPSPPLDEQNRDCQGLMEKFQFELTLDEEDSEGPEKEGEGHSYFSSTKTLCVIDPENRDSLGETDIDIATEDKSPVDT
How it was run: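 Cell-based read-out of cAMP via a modified cyclic nucleotide-gated channel and membrane potential dye (535/590 nm) in HEK293 cells expressing PDE4 endogenously. Compounds tested up to 22.9 uM final; 100 uM RO 20-1724 reference.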

[8] = target: Guanine nucleotide-binding protein G(i) subunit alpha-1 (Homo sapiens) (UniProt P63096); experiment: qHTS Assay for Inhibitors of RGS12 GoLoco Motif Activity (Green Fluorophore) (AID 879);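 also: 0% = labeled peptide with Gαi1 and full inhibition = labeled peptide alone without protein; negative values mean loss of peptide binding seen as reduced polarization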
How it was run: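 A drop in FITC polarization marked displacement of the FITC-tagged RGS12 GoLoco peptide (10 nM) from Gαi1 (50 nM). Compounds were incubated 10 min at room temperature in Tris pH 7.5 buffer containing 150 mM NaCl, 0.1 mM GDP and 0.05% NP40; unlabeled peptide titration served as control.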

[9] = target: Pyruvate kinase (Leishmania mexicana) (UniProt Q27686); experiment: qHTS Validation Assay for Inhibitors of Leishmania Mexicana Pyruvate Kinase (AID 945);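 also: 0% = DMSO only neutral control wells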
Chain of Pyruvate kinase (Leishmania mexicana) (Q27686 2-499 E452W): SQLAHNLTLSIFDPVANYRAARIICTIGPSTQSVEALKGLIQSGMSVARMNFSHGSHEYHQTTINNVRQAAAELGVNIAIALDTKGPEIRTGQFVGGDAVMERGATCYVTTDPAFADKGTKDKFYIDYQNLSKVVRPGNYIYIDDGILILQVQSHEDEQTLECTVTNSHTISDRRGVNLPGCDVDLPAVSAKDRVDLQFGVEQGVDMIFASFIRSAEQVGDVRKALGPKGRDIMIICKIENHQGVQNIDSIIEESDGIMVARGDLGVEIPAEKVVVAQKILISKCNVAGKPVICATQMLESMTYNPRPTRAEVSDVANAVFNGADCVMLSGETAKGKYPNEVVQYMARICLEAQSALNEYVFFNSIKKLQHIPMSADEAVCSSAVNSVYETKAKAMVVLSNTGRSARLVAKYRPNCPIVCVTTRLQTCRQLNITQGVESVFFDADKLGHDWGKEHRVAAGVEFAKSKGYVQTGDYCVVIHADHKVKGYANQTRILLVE
How it was run: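 Read-out: luminescence from PKLight stop/detection reagent, data normalized to DMSO. Reaction: 0.2 nM E451W LmPYK, 0.5 mM PEP, 0.1 mM ADP, pH 7.2, 1 h room temperature.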

[10] = target: Pyruvate kinase PKM (Homo sapiens) (UniProt P14618); experiment: qHTS Assay for Activators of Human Muscle Pyruvate Kinase (AID 954; active = well fitted curve in the direction sought with a large enough effect, not every such curve was filed as active;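 also: 0% = uninhibited enzyme and -100% = no enzyme or full thiadiazolimine inhibition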)
Chain of Pyruvate kinase PKM (Homo sapiens) (P14618 whole entry, looked up): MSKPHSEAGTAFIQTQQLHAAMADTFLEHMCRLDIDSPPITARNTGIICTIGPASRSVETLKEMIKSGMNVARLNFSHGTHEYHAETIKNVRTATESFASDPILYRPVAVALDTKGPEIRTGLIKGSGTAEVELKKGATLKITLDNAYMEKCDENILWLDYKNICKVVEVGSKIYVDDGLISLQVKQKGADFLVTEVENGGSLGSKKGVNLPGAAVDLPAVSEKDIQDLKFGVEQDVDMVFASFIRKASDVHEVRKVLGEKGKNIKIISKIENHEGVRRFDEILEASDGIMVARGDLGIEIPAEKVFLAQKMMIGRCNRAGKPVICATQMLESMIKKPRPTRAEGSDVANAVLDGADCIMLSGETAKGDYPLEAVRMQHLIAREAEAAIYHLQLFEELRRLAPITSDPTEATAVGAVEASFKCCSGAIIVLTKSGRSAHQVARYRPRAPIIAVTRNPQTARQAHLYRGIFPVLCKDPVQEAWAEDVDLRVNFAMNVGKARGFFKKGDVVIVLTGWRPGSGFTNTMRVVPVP
How it was run: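 ATP production by PKM2 detected via luciferase luminescence after 1 h room-temperature reaction (0.1 nM enzyme, PEP at Km 0.5 mM, ADP 0.1 mM, pH 7.2 imidazole buffer). Inhibition scaled to no-enzyme control; activation referenced to 0.3 nM enzyme wells.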

[11] = qHTS Assay for Lipid Storage Modulators (AID 1519; calls by dose curve); settings: Drosophila S3 cells, BODIPY lipid droplet/cell ratio, laser cytometry, cells loaded with oleic acid; for activity change, negative = inhibition: at 25.7 µM (top of the series)
How it was run: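 Cells seeded at 5,000 per well were treated with compounds over a concentration series and loaded with oleic acid (400 uM, as added). Lipid droplet fluorescence (488 nm excitation, 500-530 nm channel) was read by laser-scanning cytometry and normalized to 20 uM Triacsin C.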

[12] = target: ATP-dependent 6-phosphofructokinase (Trypanosoma brucei brucei) (UniProt O15648); experiment: qHTS Assay to Find Inhibitors of T. brucei phosphofructokinase: hit validation (AID 492961)
Chain of ATP-dependent 6-phosphofructokinase (Trypanosoma brucei brucei) (O15648 whole entry, looked up): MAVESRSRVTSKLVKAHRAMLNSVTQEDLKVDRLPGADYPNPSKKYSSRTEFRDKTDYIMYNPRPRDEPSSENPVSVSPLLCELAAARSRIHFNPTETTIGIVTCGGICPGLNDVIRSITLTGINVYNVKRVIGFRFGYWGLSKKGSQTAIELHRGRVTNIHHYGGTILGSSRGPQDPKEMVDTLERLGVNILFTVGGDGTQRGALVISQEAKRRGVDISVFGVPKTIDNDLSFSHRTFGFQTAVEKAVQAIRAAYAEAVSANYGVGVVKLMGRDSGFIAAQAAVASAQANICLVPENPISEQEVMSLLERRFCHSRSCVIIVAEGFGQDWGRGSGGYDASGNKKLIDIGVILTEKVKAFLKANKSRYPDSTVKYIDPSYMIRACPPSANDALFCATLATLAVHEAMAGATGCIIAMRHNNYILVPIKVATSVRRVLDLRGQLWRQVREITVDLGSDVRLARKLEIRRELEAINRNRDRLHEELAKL
How it was run: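 Measures ADP output of PFK (1.25 nM) at 0.1 mM ATP, 0.5 mM F6P, pH 8.0 TEA buffer with 5 mM MgCl2. No-enzyme wells define full inhibition; uninhibited enzyme wells define zero.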

[13] = target: Ubiquitin carboxyl-terminal hydrolase 1 (Homo sapiens) (UniProt O94782); experiment: Inhibitors of USP1/UAF1: Pilot qHTS (AID 504865);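 also: rhodamine fluorescence freed from ubiquitin-rhodamine substrate followed over time; top concentration of the series differs between compounds; % is scaled to controls: 0 for no effect and ±100 for the full control effect; nearly all actives have a fitted effect of over 35% in size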
Chain of Ubiquitin carboxyl-terminal hydrolase 1 (Homo sapiens) (O94782 whole entry, looked up): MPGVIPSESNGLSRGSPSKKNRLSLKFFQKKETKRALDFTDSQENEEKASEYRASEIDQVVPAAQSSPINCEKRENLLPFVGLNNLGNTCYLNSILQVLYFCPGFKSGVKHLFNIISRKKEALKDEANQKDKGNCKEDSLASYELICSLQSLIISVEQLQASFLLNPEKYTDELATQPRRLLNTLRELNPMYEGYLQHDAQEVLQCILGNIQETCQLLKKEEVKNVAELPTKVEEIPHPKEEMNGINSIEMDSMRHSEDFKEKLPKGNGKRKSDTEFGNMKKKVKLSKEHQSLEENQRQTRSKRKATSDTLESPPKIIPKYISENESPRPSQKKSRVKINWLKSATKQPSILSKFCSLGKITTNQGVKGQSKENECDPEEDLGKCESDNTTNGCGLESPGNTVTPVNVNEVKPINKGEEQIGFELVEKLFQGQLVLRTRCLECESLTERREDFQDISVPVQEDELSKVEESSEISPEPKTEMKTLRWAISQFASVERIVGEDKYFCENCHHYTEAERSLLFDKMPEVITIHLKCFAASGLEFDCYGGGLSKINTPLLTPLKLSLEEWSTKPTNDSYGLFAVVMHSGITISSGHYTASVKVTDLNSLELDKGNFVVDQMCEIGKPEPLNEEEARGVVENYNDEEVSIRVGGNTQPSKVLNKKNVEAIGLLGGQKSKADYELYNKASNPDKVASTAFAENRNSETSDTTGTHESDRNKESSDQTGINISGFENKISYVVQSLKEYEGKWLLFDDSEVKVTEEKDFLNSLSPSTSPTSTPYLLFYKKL
How it was run: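 USP1/UAF1 complex at 1 nM preincubated 15 min at room temperature with compound, then Ub-Rho substrate added at 150 nM final. Fluorescence (480/540 nm) read kinetically in 50 mM HEPES pH 7.8, 0.5 mM EDTA, 1 mM TCEP, 0.1 mg/ml BSA, 0.01% Tween-20.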

[14] = target: Luciferin 4-monooxygenase (Photinus pyralis) (UniProt P08659); experiment: Biochemical firefly luciferase enzyme assay for NPC (AID 624030);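 also: purified P. pyralis luciferase at 10 nM with luciferin and ATP substrate; 0% = DMSO and -100% = full luciferase inhibition by PTC124 control; nearly all actives have a fitted effect of over 70% in size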
Chain of Luciferin 4-monooxygenase (Photinus pyralis) (P08659 whole entry, looked up): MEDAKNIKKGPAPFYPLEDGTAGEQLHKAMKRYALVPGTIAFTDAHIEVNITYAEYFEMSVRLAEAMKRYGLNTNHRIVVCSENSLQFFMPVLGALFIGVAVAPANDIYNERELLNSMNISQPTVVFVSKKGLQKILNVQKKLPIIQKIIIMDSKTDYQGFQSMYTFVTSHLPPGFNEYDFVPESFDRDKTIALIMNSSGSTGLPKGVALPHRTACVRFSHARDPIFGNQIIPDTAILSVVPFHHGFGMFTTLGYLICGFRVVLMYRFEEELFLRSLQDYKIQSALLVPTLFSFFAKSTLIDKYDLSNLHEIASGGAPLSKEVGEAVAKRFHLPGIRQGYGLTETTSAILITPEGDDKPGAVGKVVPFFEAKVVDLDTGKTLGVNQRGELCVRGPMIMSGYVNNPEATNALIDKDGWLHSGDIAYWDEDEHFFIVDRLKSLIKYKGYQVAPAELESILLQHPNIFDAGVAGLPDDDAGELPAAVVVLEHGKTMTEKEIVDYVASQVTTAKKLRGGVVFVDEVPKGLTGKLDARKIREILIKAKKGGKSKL
How it was run: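 Direct inhibition of firefly luciferase enzyme (10 nM final, 50 mM Tris Acetate) assessed by luminescence within 5 minutes. Percent activity scaled between DMSO and PTC124 positive control, with concentration-effect curves classified by fit quality and response.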

[15] = qHTS profiling for inhibitors of Plasmodium falciparum proliferation (AID 504749);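 also: 0% = DMSO vehicle and full inhibition = artemisinin control; nearly all actives have a fitted effect of over 60% in size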; settings: P. falciparum in erythrocytes, SYBR Green DNA, 72 h
How it was run: (§1)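 In a 72 h erythrocytic culture (37 C, humidified, 5% CO2) at 2.5% hematocrit and 0.3% starting parasitemia, compounds were tested; SYBR Green I in detergent lysis buffer stained parasite DNA overnight.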

[16] = system: AS120; experiment: as above; settings: P. falciparum in erythrocytes, SYBR Green DNA, 72 h; series mostly up to 28.7 µM
How it was run: as §1

[17] = system: CP238; experiment: as above; settings: P. falciparum in erythrocytes, SYBR Green DNA, 72 h; series mostly up to 12.8 µM
How it was run: as §1

[18] = system: CP265; experiment: as above; settings: P. falciparum in erythrocytes, SYBR Green DNA, 72 h; series mostly up to 12.8 µM
How it was run: as §1

[19] = system: FAB9; experiment: as above; settings: P. falciparum in erythrocytes, SYBR Green DNA, 72 h; series mostly up to 12.8 µM
How it was run: as §1

[20] = target: Cytochrome P450 1A2 (Homo sapiens) (UniProt P05177); experiment: p450-cyp1a2 (AID 410; calls by dose curve;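 also: -100% = full effect of reference inhibitor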)
Chain of Cytochrome P450 1A2 (Homo sapiens) (P05177 whole entry, looked up): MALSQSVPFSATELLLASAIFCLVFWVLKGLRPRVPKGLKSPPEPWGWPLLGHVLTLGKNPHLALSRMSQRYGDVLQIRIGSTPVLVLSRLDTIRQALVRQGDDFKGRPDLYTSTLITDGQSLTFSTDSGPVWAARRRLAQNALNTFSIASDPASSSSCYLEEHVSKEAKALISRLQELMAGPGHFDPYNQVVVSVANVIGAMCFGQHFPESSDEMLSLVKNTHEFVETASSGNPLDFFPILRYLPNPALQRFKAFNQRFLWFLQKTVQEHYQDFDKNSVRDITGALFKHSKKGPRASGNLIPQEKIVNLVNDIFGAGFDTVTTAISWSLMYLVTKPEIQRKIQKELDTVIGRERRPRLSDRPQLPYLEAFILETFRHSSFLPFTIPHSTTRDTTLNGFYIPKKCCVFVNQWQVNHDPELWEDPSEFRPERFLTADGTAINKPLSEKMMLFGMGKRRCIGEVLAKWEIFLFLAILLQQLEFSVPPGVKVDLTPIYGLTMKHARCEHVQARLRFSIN
How it was run: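 20nM CYP1A2, 100uM Luciferin-ME (=Km), 100mM KPO4; cpd 10 min RT; +NADPH regen, 60 min RT; stop/detect 20 min; luminescence. Normalized to furafylline 57 uM = full inhibition.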

[21] = measured here: cell count channel max response
[22] = measured here: lipid channel max response
[23] = at 28.7 µM (top of the series), parasite line A
[24] = at 28.7 µM (top of the series), parasite line B
[25] = at 7.69 µM (top of the series) unless noted
[26] = at 12.8 µM (top of the series), parasite line A
[27] = at 12.8 µM (top of the series), parasite line B

COCCc1ccc(OC[C@H](O)CNC(C)C)cc1
10.9%: max response [11, 21]
inactive: activity change, negative = inhibition ([1]; at 17.2 µM (top of the series)) 15.8% | activity change, negative = inhibition ([1]; at 38 µM (top of the series)) 13.6% | activity change, negative = inhibition ([2]; at 17.2 µM (top of the series)) 1.88% | activity change, negative = inhibition ([2]; at 38 µM (top of the series)) -1.17% | activity, negative = inhibition ([3]; at 17.2 µM (top of the series)) -1.97% | activity, negative = inhibition ([3]; at 38 µM (top of the series)) 13.4% | Potency [4] > 46 µM and > 20.6 µM | Potency [5] > 46 µM and > 20.6 µM | Potency [6] | Potency [7] | Potency [8] | outcome [9] | outcome [10] | activity change, negative = inhibition [11] 1.2% | outcome [12] | Potency [13] | outcome [14] | activity, negative = inhibition [15, 23] 13.1% | activity, negative = inhibition [15, 24] 3.39% | Potency [16] | Potency [17] | Potency [18] | Potency [19]
11.2%: max response [11, 22]

C[n+]1ccccc1/C=N\O
inactive: activity change, negative = inhibition [1, 25] 1.66% [at 17.2 µM] | Potency [20] | activity change, negative = inhibition [2, 25] 3.73% [at 17.2 µM] | activity, negative = inhibition [3, 25] 2.75% [at 17.2 µM] | Potency [4] > 20.6 µM | Potency [5] > 20.6 µM | Potency [6] | Potency [7] | activity change, negative = inhibition [11] -1.41% | outcome [12] | outcome [14] | activity, negative = inhibition [15, 26] 14% | activity, negative = inhibition [15, 27] 8.58% | Potency [16] | Potency [17] | Potency [18] | Potency [19]
-7.21%: max response [11, 22]
-5.77%: max response [11, 21]

COc1c(O)cc2c(c1O)[C@@H]1O[C@@H](CO)[C@@H](O)[C@@H](O)[C@@H]1OC2=O
inactive: activity change, negative = inhibition [1, 25] 9.85% [at 17.2 µM] | Potency [20] | activity change, negative = inhibition [2, 25] 4.01% [at 17.2 µM] | activity, negative = inhibition [3, 25] -7.81% [at 17.2 µM] | Potency [4] > 20.6 µM | Potency [5] > 20.6 µM | Potency [6] | Potency [7] | activity change, negative = inhibition [11] -2.39% | outcome [12] | Potency [13] | outcome [14] | activity, negative = inhibition [15, 26] 5.83% | activity, negative = inhibition [15, 27] 11.9% | Potency [16] | Potency [17] | Potency [18] | Potency [19]
-7.08%: max response [11, 22]
-8.82%: max response [11, 21]

CN[C@@H](CC(C)C)C(=O)N[C@@H]1C(=O)N[C@H](CC(N)=O)C(=O)N[C@@H]2C(=O)N[C@H]3C(=O)N[C@H](C(=O)N[C@H](C(=O)O)c4cc(O)cc(O)c4-c4cc3ccc4O)[C@H](O)c3ccc(c(Cl)c3)Oc3cc2cc(c3O[C@H]2O[C@@H](CO)[C@@H](O)[C@@H](O)[C@@H]2O[C@@H]2C[C@](C)(N)[C@H](O)[C@H](C)O2)Oc2ccc(cc2Cl)[C@@H]1O
inactive: activity change, negative = inhibition [1, 25] 4.27% [at 17.2 µM] | activity change, negative = inhibition [2, 25] -5.38% [at 17.2 µM] | activity, negative = inhibition [3, 25] 7.22% [at 17.2 µM] | Potency [4] > 20.6 µM | Potency [5] > 20.6 µM | Potency [6] | Potency [7] | activity change, negative = inhibition [11] -2.11% | outcome [12] | outcome [14] | activity, negative = inhibition [15, 23] 3.64% | activity, negative = inhibition [15, 24] 4.98% | Potency [16] | Potency [17] | Potency [18] | Potency [19]
5.45%: max response [11, 21]
3.37%: max response [11, 22]
